DT40 TDP1 no CPT = qHTS for Inhibitors of human tyrosyl-DNA phosphodiesterase 1 (TDP1): qHTS in cells in absence of CPT | DT40 Tdp1-/- hTDP1 cells, no CPT, ATP luminescence, 48 h | Potency, µM (top dose mostly 46.2 µM), for inactives: at the highest dose activity change, negative = growth inhibition, actives largely listed as inhibitors | hit rate 15% among 420,000; further: potency means the concentration at half of the fitted maximal effect; nearly all actives have a fitted effect of over 55% in size
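Chicken DT40 Tdp1-/- cells complemented with human TDP1, screened without camptothecin (DMSO vehicle only), 400 cells/well. Compounds pin-transferred, cells incubated at 37 °C for at least 48 hr. Growth read as ATP-dependent luminescence (CellTiter-Glo, 30 min at RT).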
HT1080NT lethal = kills 2HG-producing HT-1080-NT fibrosarcoma cells; HT-1080-NT fibrosarcoma viability, CellTiter-Glo ATP luminescence, 48 h; Potency, µM (highest dose often 46.1 µM), without a hit: top-dose activity, negative = less viability, usual class: cytotoxic; hit rate 1.6% among 360,000; AID 686970;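 further: NT is the 2HG producing partner of a matched IDH1 knockdown line; potency means the concentration at half of the fitted maximal effect; 0% = DMSO-treated cells and -100% = media-only wells without cells; nearly all actives have a fitted effect of over 55% in size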
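Fibrosarcoma NT cells, 750 per well in 5% FBS RPMI, were exposed to compound for 48 hours. Viability: CellTiter-Glo luminescence.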
HT1080 IDH1KD tx = toxicity to HT-1080 IDH1 knockdown cells (counter line) | HT-1080 IDH1 knockdown viability, ATP luminescence, 48 h | Potency, µM (doses to about 46.1 µM), for inactives: at the top dose activity, negative = toxicity, usual class: cytotoxic | hit rate 2% among 360,000 | AID 686971;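 further: potency means the concentration at half of the fitted maximal effect; 0% = DMSO wells and -100% = cell-free medium wells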
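Using the IDH1-knockdown HT-1080 line run in the same batch and compound series as the NT line, viability after 48 h at 37 °C was determined by CellTiter-Glo luminescence and expressed as % activity.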
IL-1B inflam inh = inflammasome signaling inhibition, IL-1 beta readout. activity change, % at 57.5 µM. hit rate 4.7% among 360,000. THP-1 LPS/ATP IL-1B secretion, AlphaLISA, 16 h; stronger effect = lower value. AID 743279; in the data active means activity change below about -50%; inconclusive means mostly about -30% to -49%
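THP-1 cells pretreated 1 hr with compounds (up to 57.5 uM final), then stimulated with LPS (250 ng/mL final) plus ATP (1.25 mM final); secreted IL-1B measured by AlphaLISA after 16 hr, decreased signal indicating inhibition.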
TDP1 cell CPT = DT40-hTDP1 cell growth loss with CPT. Potency, µM (titrated, usually from 46.2 µM), for inactives: top-dose activity change, negative = growth inhibition, usual class: inhibitors. hit rate 12% among 420,000. chicken DT40 Tdp1-/-;hTDP1 cells + 20 nM CPT, ATP luminescence, 48 h; further: potency means the concentration at half of the fitted maximal effect; nearly all actives have a fitted effect of over 55% in size
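Chicken DT40 Tdp1-/- cells stably complemented with human TDP1 were seeded at 400 cells/well in medium containing 20 nM camptothecin, exposed to pin-transferred compounds, and grown at 37 °C for at least 48 hr. Viability was read as ATP luminescence.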
Active calls of the source: *; ? = inconclusive; . = no result shown; ! = not active in a repeat; [ ] = another dose, or the depositor's remark. Rows were chosen to be rich in hits. Some 19% of all compounds tested hit in one or more screens of this group. Unless noted, the call rests on the fitted dose curve; in most records, active means well fitted curve in the direction sought with a large enough effect; inconclusive means small, poorly fitted or top-dose-only effect, or another doubt; inactive means no such curve, though single readings can be large; an effect the other way counts as inactive or inconclusive. Unless noted, on the % scale 0 is the no-effect control and ±100 the full control effect.

SMILES	DT40 TDP1 no CPT	HT1080NT lethal	HT1080 IDH1KD tx	IL-1B inflam inh	TDP1 cell CPT
C(=N\Nc1nc2ccccc2[nH]1)/C1CCCCC1	?	?	?	38.0	18.4µM*
COc1ccc(C2Nc3ccccc3C(=O)N2Cc2ccco2)cc1COc1ccc([N+](=O)[O-])cc1 (stereo not given)	23.1µM*	6.8%	8.1%	?	?
CC1Cc2ccccc2N1CC(=O)Nc1cc(S(=O)(=O)N2CCOCC2)ccc1Cl (stereo not given)	23.1µM*	-19.8%	0.1%	-5.5	?
Cc1ccc(S(=O)(=O)N2CCN(CC(=O)NCC3(N4CCOCC4)CCCCC3)CC2)cc1	-19.7%	2.2%	8.6%	4.4	-4.4%
S=C1NCCOCCOCCOCCOCCNC(=S)NCCOCCOCCOCCOCCN1	13.0%	6.0%	10.6%	20.3	-1.4%
Cc1noc(C)c1S(=O)(=O)N1CCC(C(=O)N2CCN(c3ccc(Cl)cc3)CC2)CC1	?	-6.3%	-14.7%	-26.6	?
Nc1c(CC(=O)O)cccc1C(=O)c1ccccc1	1.3%	.	.	.	11.2%
Cc1csc(-c2coc3cc(O)cc(C)c3c2=O)n1	?	?	?	19.6	16.4µM*
O=C(Nc1ccc(N2CCOCC2)cc1)c1cn2ccccc2n1	10.3µM*	-24.6%	?	-13.6	13µM*
COc1ccc2c(c1)c(C(=O)N/N=C/c1cccc(O)c1)c(C)n2C	10.3µM*	18.6%	13.3%	-8.8	18.4µM*
Cc1cc(C)cc(C(=O)Nc2cccc(-c3nc4ncccc4o3)c2C)c1	-15.2%	.	.	.	0.6%
O=[N+]([O-])c1ccc(Cl)c(/C=N/N2CCN(Cc3ccccc3)CC2)c1	9.4%	9.8%	3.7%	24.3	-5.7%
CCC(C)(C)C1CCc2[nH]nc(C(=O)O)c2C1 (stereo not given)	16.1%	-4.0%	7.4%	13.5	16.0%
Cc1ccc2c(c1)CCCN2CC(=O)Nc1cc(S(=O)(=O)N2CCCC2)ccc1Cl	14.6µM*	-0.9%	-9.0%	12.2	20.6µM*
CC(C)CN(CCCNC(=O)CN1N=C(c2ccccc2)CCC1=O)CC(C)C	-4.3%	.	.	.	0.6%
Cc1ccc(SCC(=O)OCC(=O)NC(C)c2ccc(F)cc2)cc1 (stereo not given)	13.8%	8.9%	3.5%	13.6	-10.8%
CCc1nc2cc(C(=O)N3CCCN(C=O)CC3)cc(NC(=O)c3ccccc3OC)c2n1C	-11.7%	.	.	.	15.0%[9.04 µM]
COc1ccc(C2=[N+]([O-])C(C)(C)N(O)C2C)cc1 (stereo not given)	3.1%	-2.3%	-6.1%	-6.6	-2.4%
COc1cccc(-c2cnc3c(NC(C)=O)cc(-c4cccc(NS(C)(=O)=O)c4)cn23)c1	23.1µM*	?	?	42.8	25.9µM*
O=C(Nc1cccc(-n2cnnn2)c1)c1ccoc1COc1ccc(Cl)cc1	?	-15.5%	-29.5%	49.1	?
COc1ccc(CNC(=O)Cc2c(C)c3c(cc(C)c4c(C)coc43)oc2=O)cc1OC	-9.0%	.	.	.	-4.7%
Cc1nn(CC(=O)N2CCCCCC2)c(=O)c2cc3occc3n12	1.8%	5.1%	13.8%	-11.1	-4.3%
O=C(Nc1ccccc1)c1ccccc1NS(=O)(=O)c1ccc(Cl)s1	?	?	?	-0.3	?
Cc1ccc(-n2c(N)cc(=O)nc2SCC(=O)N2CCN(c3ccccc3)CC2)cc1C	-0.9%	-2.5%	0.0%	-15.2	-4.4%
COc1ccccc1CNC(=O)C1CC2Cn3c(nc4cc(Cl)c(Cl)cc43)C2N1C (stereo not given)	23.1µM*	?	-18.7%	?	?
SMILES	DT40 TDP1 no CPT	HT1080NT lethal	HT1080 IDH1KD tx	IL-1B inflam inh	TDP1 cell CPT
CCOCCCn1c(C)nc2c(c1=O)c1nc3ccccc3nc1n2CCC1=CCCCC1	?	?	?	-72.7*	?
COc1ccc(CCNC(=O)CSC2=NS(=O)(=O)c3cc(F)ccc3N2)cc1OC	?	-6.6%	-1.7%	?	-11.1%
COc1ccccc1C(=O)NCCC(=O)NCCCSc1ccccc1	-6.6%	0.1%	-5.5%	0.0	-17.2%
COC(=O)/C=C1\SC(=NC(=O)c2cccc(Cl)c2)NC1=O	?	26.3%	20.3%	-9.8	20.6µM*
CC1(C(=O)Nc2ccccc2)Cc2c(-c3cccc(C(N)=O)c3)ccnc2O1 (stereo not given)	-21.0%	1.1%	7.1%	-9.4	?
CC(C)C[C@H]1CNC(=S)N1C[C@H]1CCCN1C[C@H](CC(C)C)N1C[C@H](Cc2ccc(O)cc2)N(CC2CCCCCC2)C1=S	8.2µM*	?	?	-59.0*	16.4µM*
CN1[C@@H]2CC[C@H]1CC(OC(c1ccccc1)c1ccccc1)C2 (stereo not given in full)	21.1µM*!	.	.	.	7.5µM*
COc1ccccc1CNC(=O)COC(=O)c1cc(=O)[nH]c2ccccc12	1.9%	-5.9%	-12.3%	2.7	-0.4%
COc1ccccc1Nc1nc(-c2cccc([N+](=O)[O-])c2)cs1	?	1.1%	-12.6%	-25.2	?
COc1ccc(/C=N/NC(=O)c2ccco2)cc1Cn1nc(C)c([N+](=O)[O-])c1C	18.4µM*	-4.8%	-4.8%	20.3	?
C=Cc1ccc(Cn2c(=O)n(CCCOC)c(=O)c3sccc32)cc1	?	-5.6%	-2.8%	-88.0*	?
C[C@@H](NCCCn1ccc(NC(=O)OCc2ccccc2)nc1=O)c1cccc2ccccc12	16.4µM*	-10.6%	-26.1%	?	?
CCOc1cccc(-c2cc(-c3n[nH]c(=S)n3CC)c3ccccc3n2)c1	?	-6.1%	-2.7%	1.5	-23.1%
COc1ccc(-c2cc(C(F)(F)F)n3ncc(C(=O)NCC4CCCO4)c3n2)cc1 (stereo not given)	?	-1.6%	-0.6%	-3.7	?

Source: PubChem BioAssay
